Screening data from PubChem BioAssay.
This is a sample that favours compounds with a hit; in the whole collection about 2.2% have one here.
LGR2 inh: inhibitors of bursicon-induced Drosophila LGR2 receptor cAMP signaling; HEK293 LGR2, CRE-luciferase, bursicon-stimulated, 4 h; inhibition, % at 9.99 µM; actives 0.35% (n = 380,000); AID 720647;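 active means drop in luminescence signal, shown as inhibition above about 50% in the replicate tests, limit read from the data, passing the limit was not always enough; inconclusive means probably only some replicates passing the limit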;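 further: agonist challenge used bursicon conditioned medium at about half maximal strength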
HSP90 refold inh: HSP90 refolding inhibition in rabbit reticulocyte lysate. actives 0.91% (n = 290,000). luciferase refolding luminescence, 3 h. inhibition, % at 5.6 µM. AID 1789;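 active means inhibition above the screen-wide mean plus 3 SD, computed separately per campaign, cut at about 16% in these data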;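 further: 0% = DMSO wells and 100% = 60 µM geldanamycin wells; inhibitors lower the luminescence because luciferase stays unfolded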
TWEAK Fn14 block: inhibitors of TWEAK-Fn14 interaction signaling | inhibition, % at 10 µM | actives 2% (n = 360,000) | AID 1159606 | TWEAK-stimulated Fn14 reporter cells, luciferase luminescence, 8 h; in the data active means inhibition above about 50%
TROY signal inh: TROY signaling inhibition | inhibition, % at 10 µM | actives 0.98% (n = 360,000) | Q293 LMP1-TROYcd NF-kB luciferase reporter, 4 h | AID 1347056;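 active means compounds whose plate-normalised and pattern-corrected inhibition of the luciferase reporter signal at the single screening dose is 50% or more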
* = called active by the depositor; ? = inconclusive; nt = no result given.

SMILES | LGR2 inh | HSP90 refold inh | TWEAK Fn14 block | TROY signal inh
Brc1ccc2ncnc(Nc3ccc(N4CCOCC4)cc3)c2c1 | 26 | -3 | 59* | 42
O=S1(=O)CCN(c2ccccc2CC(c2c[nH]c3ccccc23)c2c[nH]c3ccccc23)CC1 | 5 | nt | 63* | 28
COc1ccc(C#Cc2ccc3c(c2)O[C@@H](CN(C)C(C)=O)[C@@H](C)CN([C@@H](C)CO)S3(=O)=O)cc1 | 1 | nt | nt | nt
CCCC(NS(=O)(=O)c1ccc(-c2ccc(=O)[nH]n2)s1)c1cccs1 (stereo not drawn) | -12 | -1 | 58* | 35
Cc1noc(C)c1NC(=O)N(C)C[C@H]1OCCCC[C@@H](C)Oc2ccc(NS(=O)(=O)c3cccs3)cc2C(=O)N([C@@H](C)CO)C[C@H]1C | -8 | nt | nt | nt
O=C(C[C@@H]1C[C@@H]2c3cc(NC(=O)Nc4ccccc4)ccc3O[C@@H]2[C@H](CO)O1)NCCN1CCCCC1 | -1 | nt | nt | nt
C[C@H]1CCCCO[C@H](CN(C)Cc2ccncc2)[C@@H](C)CN([C@@H](C)CO)C(=O)c2cc(NC(=O)Nc3ccc(F)cc3)ccc2O1 | -1 | nt | nt | nt
CCOC(=O)c1ccccc1Nc1cn(C(C)=O)c2ccccc12 | 1 | 6 | 0 | -10
COc1ccc2c3c(n(C)c2c1)[C@@H](CO)N(C)CC31CN(S(=O)(=O)c2cn(C)cn2)C1 | -14 | nt | nt | nt
O=S(=O)(NCC[C@@H]1CC[C@H](NS(=O)(=O)c2cccc(Cl)c2)[C@@H](CO)O1)c1cccc(F)c1 | -5 | nt | nt | nt
COc1cc(/C=C(\C#N)c2nc3ccc(C)cc3[nH]2)cc([N+](=O)[O-])c1O | -39 | 1 | 51* | -23
O=C(C[C@H]1C[C@@H]2c3cc(NC(=O)C4CCOCC4)ccc3O[C@@H]2[C@H](CO)O1)NCc1ccc(Cl)cc1 | 15 | nt | nt | nt
CC(C)c1ccc(C2NC(=O)NC3=C2CCc2ccccc23)cc1 (stereo not drawn) | nt | 0 | 76* | 55*
C[C@H]1CN([C@@H](C)CO)C(=O)Cc2cc(NC(=O)CCCN(C)C)ccc2O[C@H]1CN(C)S(=O)(=O)c1ccc(Cl)cc1 | 3 | nt | nt | nt
NS(=O)(=O)c1ccc(CCNC(=O)CNC(=O)c2ccccc2Br)cc1 | 0 | -4 | 51* | 1
CCc1nc(Sc2nnnn2-c2ccccc2)c2c3c(sc2n1)CCCC3 | 55* | -5 | 93* | 55*
Cc1sc(NC(=O)/C=C/c2ccc3c(c2)OCO3)nc1-c1ccccc1 | 4 | -1 | 88* | 27
COC(=O)NC(=C(Cl)Cl)S(=O)(=O)c1ccccc1 | 11 | 5 | 69* | 0
COCc1cn(CC[C@H]2CC[C@@H](NC(=O)c3ccc(F)cc3)[C@@H](CO)O2)nn1 | -5 | nt | nt | nt
COc1ccc(NC(=O)N[C@@H]2CC[C@@H](CCNC(=O)c3ccccc3F)O[C@@H]2CO)cc1 | -11 | nt | nt | nt
C=C(C)c1cccc(C(C)(C)NC(=O)Nc2cc(C)ccn2)c1 | nt | -6 | 44 | 52*
Cc1cccc(CC(=O)Nc2cccnc2)c1 | -1 | -1 | 103* | -4
Cc1cccc(C(=O)O/N=C(\N)Cc2cccc3ccccc23)c1 | nt | 17* | -18 | -19
O=C(/C(N=Nc1cccc(C(F)(F)F)c1)=C(/O)c1cccs1)C(F)(F)F | nt | -6 | 57* | 9
Cc1cc(OCC(=O)Nc2cccc(S(=O)(=O)N3CCCCC3)c2)ccc1Cl | 3 | nt | 36 | 27
SMILES | LGR2 inh | HSP90 refold inh | TWEAK Fn14 block | TROY signal inh
Fc1ccc2[nH]c3c(N4CCN(c5ccccc5)CC4)ncnc3c2c1 | nt | -3 | 102* | 76*
Cc1noc(C)c1NC(=O)N(C)C[C@@H]1Oc2ccc(NC(=O)c3ccncc3)cc2CC(=O)N([C@@H](C)CO)C[C@H]1C | 2 | nt | nt | nt
Cc1cc(/C=C2/NC(=O)N(c3ccccc3)C2=O)c(C)n1C(C)C | -24 | 5 | 60* | 48
O=C(CCN1C(=O)c2ccccc2S1(=O)=O)Nc1cc(Cl)ccc1Cl | -3 | nt | -13 | -16
CC(=O)N1[C@H](CO)[C@H](c2ccc(-c3cncnc3)cc2)[C@@H]1CN(C)C(=O)C1CC1 | 15 | nt | nt | nt
O=C(Nc1nc2ccc(Cl)cc2s1)c1ccco1 | nt | 15 | 58* | 7
CCCN1C[C@H](C)[C@H](OC)CN(C)C(=O)c2ccc(NC(=O)c3cccc(OC)c3)cc2OC[C@H]1C | -12 | nt | nt | nt
Nc1ccc2c(c1)C(=O)CCC2 | nt | nt | 55* | 74*
CCCc1nn(C)c(C(=O)Nc2cccc(C)c2)c1Cl | -19 | 10 | 35 | 24
O=c1cc(-c2ccccc2O)nc(-c2ccccc2)[nH]1 | -19 | nt | 53* | 57*
Cc1noc(C)c1S(=O)(=O)Nc1ccc2c(c1)CC(=O)N([C@@H](C)CO)C[C@@H](C)[C@@H](CN(C)Cc1ccc(C(=O)O)cc1)O2 | 2 | nt | nt | nt
COc1ccc(NC(=O)c2cc3c(s2)CCC(C)C3)cc1S(=O)(=O)N1CCOCC1 (stereo not drawn) | 22 | -6 | 79* | 51*
COc1cc2oc(=O)cc(-c3ccc(-c4ccc(N(C)C)cc4)cc3)c2c(OC)c1OC | 4 | nt | 92* | 71*
O=C(c1ccncc1)N1N=C(c2ccc(Br)cc2)CC1c1ccccc1O (stereo not drawn) | 17 | 1 | 11 | 12
CCn1nccc1C(=O)Nc1ccc(Cl)cc1Cl | -19 | -2 | 55* | 4
COCC(=O)Nc1ccc2c(c1)OC[C@@H](C)N(CC1CC1)C[C@H](C)[C@@H](OC)CN(C)C2=O | -15 | nt | nt | nt
COc1ccc(-c2cc3ccc(OC)cc3cn2)cc1 | 67* | nt | 86* | 42
Cc1cc(C)cc(NS(=O)(=O)c2cnc(Cl)c(Cl)c2)c1 | nt | 0 | 25 | -14
COc1ccc(S(=O)(=O)N2CCCC(C(=O)NCC3CCCO3)C2)cc1C (stereo not drawn) | 7 | 3 | 93* | -7
Cc1cccc(NC(=O)Nc2ccc(Cl)c(Cl)c2)n1 | -28 | 3 | 58* | 18
CCCCC(=O)Nc1nc(C)c(-c2csc(Nc3ccccc3OC)n2)s1 | -20 | 3 | -1 | -27
O=C(N/C(=C/c1cccs1)C(=O)N1CCCCCC1)c1ccccc1 | 2 | 0 | 1 | -3
COc1ccccc1C(=O)Nc1ccc2c(c1)C(=O)N(C)[C@H]1CC[C@@H](CC(=O)NCCc3ccncc3)O[C@@H]1CO2 | -26 | nt | nt | nt
CN1C(=O)C(=O)/C(=C(/O)c2ccccc2)C1c1ccc(Br)cc1 (stereo not drawn) | -31 | -3 | 8 | 5
Cc1ccsc1/C=N/NC(=O)c1ccc2c(c1)OCCO2 | ? | 12 | 70* | 7
Cc1ccc(N=C/C(C(=O)C(F)(F)F)=C(\O)c2cccs2)cc1 | nt | 0 | 83* | -42
COc1ccc(C(NC(=O)c2cc(OC)ccc2OC)c2ccccc2)cc1 (stereo not drawn) | -2 | -2 | 46 | 8
